Bioassay records from PubChem.
HT1080NT lethal = qHTS for induction of synthetic lethality in tumor cells producing 2HG: qHTS for the HT-1080-NT fibrosarcoma cell line; Potency, µM (series often up to 46.1 µM), for the others: at the top dose activity, negative = less viability, actives largely listed as cytotoxic; 360,000 compounds, 1.6% hits; HT-1080-NT fibrosarcoma viability, CellTiter-Glo ATP luminescence, 48 h;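 further: NT is the 2HG producing partner of a matched IDH1 knockdown line; 0% = DMSO-treated cells and -100% = media-only wells without cells; nearly all actives have a fitted effect of over 55% in size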
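Toxicity toward the 2HG-producing NT line was scored as %Activity, normalised to DMSO and no-cell wells, from CellTiter-Glo luminescence after 48 hours' treatment.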
HT1080 IDH1KD tx = qHTS for induction of synthetic lethality in tumor cells producing 2HG: qHTS for the HT-1080-IDH1KD cell line. Potency, µM (top dose mostly 46.1 µM), without a hit: at the top dose activity, negative = toxicity, usual class: cytotoxic. HT-1080 IDH1 knockdown viability, ATP luminescence, 48 h. 360,000 compounds, 2% hits;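 further: 0% = DMSO wells and -100% = cell-free medium wells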
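In this qHTS, HT-1080 cells depleted of IDH1 are exposed for 48 h at 37 °C to compound titrations. Toxicity is scored from CellTiter-Glo luminescence, with DMSO as full viability and medium alone as none.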
KB-3-1 cytotox = qHTS assay for MDR1-selective chemotherapeutics: Primary screen using the parental adenocarcinoma cell KB-3-1; 400,000 compounds, 1.4% hits; AID 1347075, 2019; KB-3-1 viability, CellTiter-Glo ATP luminescence, 72 h; Potency, µM (titrated, usually from 46.1 µM), actives largely listed as cytotoxic; further: on the % scale 0 is the no-effect control and ±100 the full control effect; nearly all actives have a fitted effect of over 60% in size
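72 h, 37 °C compound treatment of KB-3-1 parental cells; CellTiter-Glo added, 10 min, luminescence read. Data corrected against DMSO-only plates and normalized before curve fitting.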
MCF10A rerep = A quantitative high throughput screen for small molecules that induce DNA re-replication in MCF 10a normal breast cells. MCF 10A DNA re-replication, Hoechst nuclear intensity, 48 h. Potency, µM (doses to about 46.1 µM), for the others: at the top dose activity, positive = re-replication, usual class: activators. 350,000 compounds, 2.9% hits. AID 624296, 2012; further: % of control where 0% means no effect; nearly all actives have a fitted effect of over 50% in size
KB-V1 cytotox = qHTS assay for MDR1-selective chemotherapeutics: Primary screen using the drug-selected MDR subline cells KB-V1; 400,000 compounds, 3.4% hits; AID 1347076, 2019; Potency, µM (top dose mostly 46.1 µM), usual class: cytotoxic; KB-V1 MDR cells viability, CellTiter-Glo, 72 h; further: on the % scale 0 is the no-effect control and ±100 the full control effect; nearly all actives have a fitted effect of over 60% in size
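KB-V1 MDR subline cells in DMEM (phenol-red free, 10% FBS) exposed to compounds in qHTS concentration series for 72 h at 37 degrees C. Viability read by CellTiter-Glo luminescence; concentration-effect curves fitted after normalization and correction.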
SW480 rerep = A quantitative high throughput screen for small molecules that induce DNA re-replication in SW480 colon adenocarcinoma cells. SW480 DNA re-replication, Hoechst DNA content imaging, 48 h. Potency, µM (highest dose often 46.1 µM), inactives show top-dose re-replication activation, most hits filed as activators. 340,000 compounds, 1.8% hits. AID 624297, 2012; further: % of control where 0% means no effect; nearly all actives have a fitted effect of over 55% in size
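DNA re-replication was detected as more nuclei of elevated Hoechst intensity after 48 hr exposure to compound (23 nL pinned per well of 250 cells).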
An asterisk follows results filed as active; i = inactive; u = inconclusive; x = no result given; ! = not confirmed by another sample; [ ] = another dose, or the depositor's remark. The list is not random: actives were taken first. Their share in the collection is about 7.9%. The call rests on the fitted dose curve; in most records, active means well fitted curve in the direction sought with a large enough effect; inconclusive means small, poorly fitted or top-dose-only effect, or another doubt; inactive means no such curve, though single readings can be large; an effect the other way counts as inactive or inconclusive. Potency means the concentration at half of the fitted maximal effect.

SMILES	HT1080NT lethal	HT1080 IDH1KD tx	KB-3-1 cytotox	MCF10A rerep	KB-V1 cytotox	SW480 rerep
CCCNC(=O)c1cc(C2CCCN(C(=O)c3cc(C(C)(C)C)nn3C)C2)on1 (configuration not stated)	5%	2%	i	x	i	x
CCCCCc1nn2cc(-c3ccccc3)nc2s1	x	x	i	x	i	x
COc1cc(C(=O)N2CCN(S(=O)(=O)c3ccc(F)cc3)CC2)cc(OC)c1OC	8%	-2%	i	9%	21µM*	3%
CCCCOc1ccc(CNC(=O)c2cnc3sc(N4CCC(C)CC4)nn3c2=O)cc1	x	x	i	x	i	x
CCOc1cc(/C=C(\C#N)C(=O)Nc2ccc(C)cc2)ccc1OCc1cc(=O)n2nc(CC)sc2n1	x	x	i	x	i	x
COc1cccc2c1C(CO)N1C(C#N)C3CC(C(=O)O)C(C1C2)N3C (configuration not stated)	-9%	u	0.026µM*	-6%	0.21µM*	0.92µM*
COC(=O)/C(=C\Nc1ccc(Cl)cc1Cl)NC(=O)c1ccc(Cl)cc1Cl	u	u	u	12µM*	u	19%
CC(=O)Nc1ccc(S(=O)(=O)N2CC3(C)CC2CC(C)(C)C3)cc1 (configuration not stated)	-1%	-17%	i	-1%	i	30%
COc1ccc(N(C)S(=O)(=O)c2cccc(C(=O)Nc3ccc(N4CCOCC4)cc3)c2)cc1	-8%	-27%	u	16%	15µM*	u
CN(C)c1ccc(S(=O)(=O)NCC(=O)NCCOc2ccccc2F)cc1[N+](=O)[O-]	-4%	-4%	i	-2%	i	u
NC(CCc1ccccc1)c1csc(Nc2nccc(C(F)(F)F)n2)n1 (configuration not stated)	16µM*	u	i	x	i	x
c1ccc(CNCCC(Cc2ccccc2)c2ccco2)cc1 (configuration not stated)	16µM*	16µM*	u	10%	u	u
CCOc1ccc(Oc2ccccc2NC(=O)CCc2nc3ccccc3c(=O)[nH]2)cc1	-4%	-19%	i	x	u	x
CCc1ccc(-c2cc(C)no2)cc1S(=O)(=O)N1CCN(c2ccc(F)cc2)CC1	-10%	-23%	u	23%	12µM*	u
COc1ccc2sc(-c3ccccc3OC)c(-c3ccc(O)cc3)c2c1	-15%	-11%	i	16µM*	i	2%
CCc1cccc(NC(=O)c2cc3c(=O)n(Cc4ccccc4)ccc3nc2C)c1	x	x	i	x	i	x
O=C(NCc1ccco1)c1noc2c1CCCC2	u	u	i	4%	i	u
CCSc1nnc(-c2ccc(Cl)cc2)c2ccccc12	2%	2%	i	-1%	i	0%
CCC(=O)N(C(=O)CC)N1CCN(c2ccncc2S(=O)(=O)N2CCCCC2)CC1	3%	-1%	0.029µM*	5%	i	0%
CCCCc1ccc(NC(=O)Cn2cnc3c(oc4ccccc43)c2=O)cc1	x	x	i	x	i	x
Cc1ccc(-c2noc(CCC(=O)NCCCN3CCN(c4cccc(Cl)c4)CC3)n2)cc1	u	u	18µM*	u	16µM*	u
CS(=O)(=O)Nc1ccc(-c2ccc(/C=C3\SC(N)=NC3=O)o2)cc1	12%	-2%	i	23µM*	i	14%
O=S(=O)(Nc1ccc(S(=O)(=O)N2CCOCC2)cc1)c1ccc(Br)cc1	0%	7%	i	u	i	-5%
CCS(=O)(=O)N1CC(=O)N(c2cc(C)cc(C)c2)C(C)(C(=O)NC2CCCCC2)C1 (configuration not stated)	x	x	i	x	i	x
Cc1nc2ccc(NC(=S)N3CCCC3)cc2nc1C	11%	4%	i	0.73µM*	i	-4%
SMILES	HT1080NT lethal	HT1080 IDH1KD tx	KB-3-1 cytotox	MCF10A rerep	KB-V1 cytotox	SW480 rerep
COc1ccc(NC(=S)N/C(=N/CS(=O)(=O)c2ccccc2)c2ccccc2)cc1	1%	-5%	i	16µM*	i	u
CCOCCCn1c(SCC(=O)Nc2ccc(F)cc2)nc2c(sc3ccccc32)c1=O	x	x	i	x	u	x
CCCCC(c1nc2ccccc2[nH]1)n1c(-c2ccccc2)nc2ccccc21 (configuration not stated)	15%	-1%	i	x	i	x
CCN1/C(=C\C(=S)Nc2ccccc2)Sc2ccccc21	15µM*	9.2µM*	u	7%	i	2%
Oc1ccc(N=Nc2ccccc2)o1	16µM*	23µM*	i	u	i	u
COc1ccc(N=C2SC(CC(=O)Nc3cccc(Cl)c3)C(=O)N2Cc2ccco2)cc1 (configuration not stated)	u	16µM*	u	u	u	u
COc1ccc(-c2oc3ccc(-c4ccc5c(c4)OCO5)cc3c2-c2ccc(OC)nc2)cc1	3%	12%	i	-10%	u	-8%
O=C(Nc1ccc(Cc2ccncc2)cc1)c1cccc([N+](=O)[O-])c1	0%	-15%	i	10%	u	-1%
CCS(=O)(=O)N1Cc2cc(C(=O)NCC3CC3)nc(-c3cccc(-c4cccnc4)c3)c2[C@@H]1CCO	u	u	u	x	i	x
O=C(Nc1cccc(Cl)c1Cl)c1cc2nc(-c3ccc(Cl)cc3)cc(C(F)(F)F)n2n1	x	x	i	x	i	x
CN1CCCN(C(=O)c2ccc(Cl)c(S(=O)(=O)N(C)c3ccccc3)c2)CC1	-3%	4%	i	21µM*	u	13%
O=C1CC(N2C(=O)/C(=C/C=C/c3ccccc3)SC2=S)C(=O)N1c1ccccc1 (configuration not stated)	1%	10%	i	4.6µM*	i	-40%
COc1cccc(Nc2sc(C(=O)c3ccc(Cl)cc3)c(N)c2C(=O)NCCc2ccc(OC)c(OC)c2)c1	x	x	i	x	i	x
Cc1nc2sccn2c1-c1csc(NCc2ccccc2)n1	u	7%	u	1%	13µM*	17%
COc1ccc(N(CC(=O)Nc2cccc3ccccc23)S(C)(=O)=O)cc1	3%	3%	i	u	i	-39%
